# Sampled rows, rich in hits. Any-hit rate of the full collection: about 21%.
# Shiga toxin inh: blocks Shiga toxin action in Vero cells | AID 2315 | inhibition, % at 38.7 µM | hit rate 9.2% among 290,000 | Vero cells, Shiga toxin protein synthesis inhibition reporter; in the data active means inhibition mostly above about 28%, no sharp cut-off; inactive means mostly below about 43%; further: 0% is about no effect
# HCV inh: HCV inhibition; Huh7.5.1 HCVcc-Cre infection, luciferase reporter, 44 h; hit rate 3.4% among 340,000; Potency, µM (titrated, usually from 41.8 µM), for the others: top-dose activity change, negative = inhibition, hits mostly inhibitors; further: potency means the concentration at half of the fitted maximal effect; on the % scale 0 is the no-effect control and ±100 the full control effect
#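 A cell-based infection assay in which seeded cells (1,000 per well) receive test compound after 4 h, are inoculated with HCVcc-Cre at approximately 0.5 moi, and are incubated 44 h before luminescence detection.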
# AMA1-RON2 inh: AMA1-RON2 (P. falciparum) interaction inhibition. AlphaScreen AMA1-biotinylated RON2 peptide binding. Potency, µM (titrated, usually from 58.2 µM), for inactives: at the highest dose activity change, negative = inhibition, usual class: inhibitors. hit rate 0.2% among 360,000;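 further: potency means the concentration at half of the fitted maximal effect; 0% = vehicle wells and -100% = peptide control; nearly all actives have a fitted effect of over 45% in size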
#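 AMA1 (3D7) with his tag at 25 nM final met compounds first, then biotinylated RON2 peptide at 25 nM; detection used donor plus acceptor beads, 10 µg/mL apiece, read by AlphaScreen after 30 min at room temperature.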
# CHX counter: counter-screen for Shiga toxin inhibitors: cycloheximide protein synthesis inhibition; cell reporter, cycloheximide protein synthesis inhibition counterscreen; max response, %; hit rate 12% among 300,000; AID 2314; in the data active means max response mostly above about 13%, no sharp cut-off; inactive means mostly below about 14%; further: read at 38.3 µM for the half of the compounds with a filed dose; 0% is about no effect
# Pf growth 96h: P. falciparum growth inhibition at 96 hour, primary screen for plastid delayed-death inhibitors; P. falciparum luciferase reporter growth, 96 h; Potency, µM (doses to about 28.7 µM), without a hit: at the top dose activity change, negative = inhibition, actives largely listed as inhibitors; hit rate 6.9% among 320,000; AID 504834; further: potency means the concentration at half of the fitted maximal effect; on the % scale 0 is the no-effect control and ±100 the full control effect
#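 Parasite growth measured via integrated firefly luciferase reporter in P. falciparum. Infected erythrocytes at 2% hematocrit, 0.05% parasitemia final were treated 96 hours at 37 C under 5% CO2, and luminescence was read.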
# Pf growth 48h: inhibits P. falciparum growth in the first generation, 48 h; hit rate 5.9% among 310,000; Potency, µM (titrated, usually from 28.7 µM), for inactives: at the highest dose activity change, negative = inhibition, actives largely listed as inhibitors; P. falciparum luciferase growth in erythrocytes, 48 h; further: potency means the concentration at half of the fitted maximal effect; on the % scale 0 is the no-effect control and ±100 the full control effect
#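 Luminescence readout; reporter = integrated firefly luciferase in P. falciparum. RBC culture at 2% hematocrit, 0.1% parasitemia final, 37 C/5% CO2; decreased signal taken as growth inhibition.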
# * = called active by the depositor; i = inactive; ? = inconclusive; . = not tested or not shown; [ ] = dose if it differs, or a comment. Unless noted, the call rests on the fitted dose curve; in most records, active means well fitted curve in the direction sought with a large enough effect; inconclusive means small, poorly fitted or top-dose-only effect, or another doubt; inactive means no such curve, though single readings can be large; an effect the other way counts as inactive or inconclusive.
SMILES,Shiga toxin inh,HCV inh,AMA1-RON2 inh,CHX counter,Pf growth 96h,Pf growth 48h
O=C(NCc1ccccc1)c1cnsn1,-8.2,14.9%,38.5%,5.5,1.31µM*,-15.0%
COCCNC(=O)C1(C)CCCN(C(=O)c2ccc(C(F)(F)F)cc2)C1 (stereo unspecified),.,.,2.3%,.,.,.
OC(CCN1CC2CCC(CC2)C1)(Cc1ccccc1)c1ccco1 (stereo unspecified),.,8.2%,-10.3%,.,.,.
CCOc1ccc(CN(C)C(=O)CN2C(=O)NC(c3ccccc3)(c3ccccc3)C2=O)cc1,.,?,-2.6%,.,?,13.1µM*
Cc1ccc(C)c(C(=O)CN2C3=NCCCN3c3ccccc32)c1,-23.7,?,-5.2%,-3.9,9.28µM*,7.38µM*
CN(/N=C/c1ccc(O)cc1O)c1nc(-c2ccccc2)cc(-c2ccccc2)n1,-6.8,?,-1.4%,-2.2,5.22µM*,9.28µM*
Cc1ccc2nc(/C(C#N)=C/c3ccccc3C(=O)O)[nH]c2c1,55.4,11.9%,98.6%,18.5*,?,2.08µM*
O=C(N/N=C/c1cccs1)c1cccnc1,26.9,17.6%,46.2%,3.3,-28.7%,3.1%
Cc1ccc(C(=O)N2CCN(c3ccc(F)cc3)CC2)cc1S(=O)(=O)N1CCCCC1,-3.8,.,-10.8%,0.9,9.28µM*,?
CCOC(=O)Cn1cnc(-c2ccc([N+](=O)[O-])cc2)c1,74.9*,7.3%,-6.1%,43.2*,4.8%,?
CCCCOc1ccccc1C(=O)N(Cc1ccco1)C1CCS(=O)(=O)C1 (stereo unspecified),-3.7,16.7%,-1.3%,8.6,2.4%,13.1%
c1ccc2nc3ccccc3cc2c1,46.6*,.,.,39.8*,.,.
CC(C)(C)OC(=O)C[C@H]1C/C=C\C[C@H](CC(=O)N[C@H](CO)Cc2ccccc2)C(=O)N2CCC[C@@H]2COC1=O,.,-6.3%,27.2%,.,.,.
Cc1ccc(/C=C(\C#N)C(=O)Nc2c(C)cccc2C)s1,-19.2,-18.6%,-16.8%,-1.3,7.38µM*,.
c1cc(-c2noc(CCC3CCCC3)n2)ccn1,15.4,?,-2.7%,16.7*,?,?
O=C(/C=C/c1cc(Br)ccc1O)c1ccco1,9.6,?,-21.3%,3.6,22.1%,-1.0%
CCCN(CC(=O)NC(=O)NCc1ccccc1)CC(=O)Nc1ccc(F)c(F)c1F,.,.,165.5%,.,.,.
CN(C)c1cc[n+](CC(=O)c2ccc(OC(F)F)cc2)cc1,2.5,14.1%,-4.6%,1.8,0.738µM*,0.738µM*
Cc1ccc(-n2c(SCC(=O)N3CC(=O)Nc4ccccc43)nc3ccccc3c2=O)cc1,1.3,4.7%,-7.6%,0.8,?,13.1µM*
CCN(C[C@H]1N[C@@](C)(C(=O)OC)[C@H]2C(=O)N(Cc3ccccc3)C(=O)[C@@H]12)C(=O)Nc1ccc(F)cc1,.,23.9%,0.0%,.,.,.
COc1ccc2[nH]cc(CCNC(=O)COc3cc(C)cc4oc(=O)cc(C)c34)c2c1,-9.1,-57.5%,0.0%,-4.7,?,?
O=C(O)CCNC(=O)/C(=C/C=C/c1ccccc1)NC(=O)c1ccccc1,-8.6,9.6%,-0.9%,-2.2,-11.1%,17.1%
COc1ccc(-c2cc(C(=O)Nc3c(C)nn(Cc4ccc(Cl)cc4)c3C)no2)cc1,-7.0,?,4.6%,11.3,?,.
O=C(CSc1ccsc1[N+](=O)[O-])NCCc1ccccc1,21.1,-5.2%,1.6%,1.2,0.0%,-10.0%
COc1ccc([C@H]2CC(=O)C=C(c3ccc(O)cc3)C2)cc1OC,.,?,-14.4%,.,?,?
SMILES,Shiga toxin inh,HCV inh,AMA1-RON2 inh,CHX counter,Pf growth 96h,Pf growth 48h
CCNC(=S)N/N=C/c1cccs1,-4.6,-3.0%,-24.4%,1.1,4.65µM*,.
COc1ccc(C(c2nnnn2CC2CCCO2)N2CCC(C(N)=O)CC2)cc1 (stereo unspecified),-2.4,11.5%,0.6%,-2.0,-17.3%,9.9%
Cc1cc(C)cc(NC(=O)Nc2ccc3ccccc3n2)c1,10.5,-6.3%,11.2%,-1.7,34.3%,17.6%
O=C(NCC(c1ccco1)N1CCCC1)c1cn(Cc2ccccc2)nc1-c1ccccc1 (stereo unspecified),.,-3.1%,-0.6%,.,9.28µM*,?
Cc1cc(Cl)c2oc(C(=O)N3CCN(c4cnccn4)CC3)c(C)c2c1,.,.,-7.0%,.,.,.
CCOCCCNC(=O)c1c[nH]c2ccc(OCC)cc2c1=O,20.9,-14.5%,-8.2%,-1.1,-2.2%,2.33µM*
CN(CC(=O)Nc1nc2ccc(F)cc2s1)S(=O)(=O)c1ccc(Cl)cc1,29.8,?,8.8%,23.3,?,.
CCOP(=O)(OCC)C1NC(=O)N(c2ccccc2)C1=O (stereo unspecified),-4.3,15.3%,0.7%,-6.3,?,2.2%
O=C1c2ccccc2NC(c2ccc(O)c(O)c2)N1c1ccccc1Cl (stereo unspecified),40.7*,3.1%,54.0%,26.9*,-9.3%,6.8%
c1ccc(-c2noc(CC3CCCCC3)n2)cc1,47.8*,12.3%,8.1%,31.0*,-48.9%[5.75 µM],173.3%
Cn1c(SCC(=O)N/N=C/c2ccc([N+](=O)[O-])s2)nnc1-c1ccccc1,-6.1,11.2µM*,-8.5%,15.1,?,6.57µM*
COc1ccccc1C(=O)NC1CCCCCCC1,102.0*,-12.6%,-4.0%,20.1*,?,?
O=C(CC1CC2CCC1C2)NC1CCCCCCC1 (stereo unspecified),46.6,13.6%,-9.3%,16.6,22.9%,.
Cc1nc(N)ncc1-c1ccc2c(c1)OCO2,22.9,15.7%,1.5%,13.0,35.7%,.
CCN(CC)c1ncnc2c1[nH]c1ccccc12,-21.9,11.2µM*,3.6%,-3.4,.,4.15µM*
Cc1ccccc1NC(=O)Nc1nc(C(N)C2CCCCC2)cs1 (stereo unspecified),.,.,70.4%,.,.,.
CC(C)(C)c1ccc(C(=O)NCCc2ccccc2)cc1,52.7*,-13.6%,0.0%,45.7*,i,154.2%
CCOC(=O)c1ccc(-c2ccc3oc(-c4ccsc4)cc(=O)c3c2)cc1F,.,-16.5%,-2.0%,.,.,.
CS(=O)(=O)N(CC(=O)N1CCCCCC1)c1cccc(Br)c1,-12.2,10.9%,0.9%,-4.1,11.7µM*,6.3%
CC1C(=O)N2CCCc3cc(NC(=O)COc4ccc(Cl)cc4)cc1c32 (stereo unspecified),.,?,3.2%,.,14.7µM*,?
CCC1=C(OC(=O)N(CC)CC)N2C(=O)OC(=NCCOC)[C@]2(Cc2ccccc2)[C@H]2C1=CC[C@H]1C(=O)N(CC(=O)OC)C(=O)[C@H]12,-7.7,16.4%,-7.9%,11.1,?,9.28µM*
COc1ccc(CN2CC(=O)N(c3ccccc3C)C2=S)cc1OC,-9.1,?,-2.9%,-0.3,96.2%,9.28µM*
Cc1ccc2c(CC(=O)Nc3nc(C)cs3)coc2c1,46.5,13.5%,-4.8%,20.4*,4.9%,4.7%
COc1ccccc1/C=C/C(=O)N1CCN(S(=O)(=O)c2cccs2)CC1,.,-21.2%,-10.4%,.,.,.
COc1ccc(NC(=S)N2CCCN(Cc3cccc(Cl)c3)C2)cc1,0.2,-24.0%,16.6%,-4.2,-11.7%,?

# High-throughput results deposited in PubChem BioAssay by National Center for Advancing Translational Sciences (NCATS).
